Bioassay records as filed in PubChem.
This is a sample that favours compounds with a hit; in the whole collection about 0.94% have one here.
Mtb hypoxia rep: PubChem AID 1159583 | M. tuberculosis hypoxia-regulated fluorescent reporter, fluorescence | fluorescence inhibition, % (no concentration beside the values) | 0.1% of 300,000 active; in the data active = fluorescence inhibition mostly above about 23%, no sharp cut-off; inactive = mostly below about 17%
MazF activator: activators of E. coli MazEF toxin-antitoxin RNase, primary screen, biochemical, fluorescence, uHTS; Endoribonuclease toxin MazF (Escherichia coli (strain K12)), P0AE70; FAM/BHQ RNA-DNA oligo cleavage fluorescence, 5 h; activation, % at 20 µM; 0.32% of 350,000 active; in the data active = activation above about 50%
Target sequence (P0AE70 whole entry, looked up): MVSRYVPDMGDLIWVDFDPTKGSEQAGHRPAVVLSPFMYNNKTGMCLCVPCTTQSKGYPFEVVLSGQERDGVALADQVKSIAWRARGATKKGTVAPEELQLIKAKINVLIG
PriA SSB inh: inhibitors of Klebsiella pneumoniae PriA binding to SSB C-terminal tail, primary screen, biochemical, AlphaScreen; PriA–SSB C-terminal tail interaction (Klebsiella pneumoniae); AlphaScreen SSBct-PriA binding, biotinylated peptide; inhibition, % at 33 µM; 0.6% of 430,000 active; AID 1272365, 2023; in the data active = inhibition mostly above about 37%, no sharp cut-off; inactive = mostly below about 20%;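 also: plate controls were negative control peptide for no effect and reference peptide for full effect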
Vc quorum ag-1: inducers of Vibrio cholerae quorum light production without autoinducers, primary screen, BH1578 luxS cqsA deficient, single point; V. cholerae BH1578 lux reporter, luminescence, 6 h; activation, % at 18.7 µM; 0.16% of 350,000 active; AID 588436, 2011; in the data active = activation mostly above about 9.7%, no sharp cut-off
Vc quorum ag-2: V. cholerae lux activation without autoinducers – BH1578 luxS cqsA deficient, cherry-pick, plate reader, dose response | V. cholerae BH1578 lux reporter, luminescence, 6 h | AID 602243, 2012 | 620 tested, under 10 active | shares compounds with Vc quorum ag-1 | activation, % at 50 µM; call rule not given here
HeLa 24h tox: HeLa cell cytotoxicity, dose response, cytotoxicity control, 24 h, dry powder; AID 624140, 2012; shares compounds with Vc quorum ag-1; 25 tested, under 10 active; activity change, negative = cytotoxicity, % at 35 µM; HeLa viability, CellTiter-Glo ATP luminescence;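 active = signal drop with fitted half-maximal concentration at or below twice the highest valid dose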
Active calls of the source: *; i = inactive; . = not tested or not shown.

SMILES | Mtb hypoxia rep | MazF activator | PriA SSB inh | Vc quorum ag-1 | Vc quorum ag-2 | others
COc1ccc(Br)c(C(=O)NCCn2ccc(-c3ccccn3)n2)c1 | . | . | -2 | . | .
O=C(/C=C/Nc1ccccc1)c1ccccc1 | -3 | -2 | -8 | . | .
CC(C)(C)NC(=O)c1nn2c(C(F)(F)F)cc(-c3ccccc3)nc2c1Br | 1 | 2 | -4 | -1 | .
Cn1c(COc2ccc3c(c2)OCO3)nnc1SCCCN1C(=O)c2cccc3cccc(c23)C1=O | . | . | -1 | . | .
Clc1ccc(-c2nnc3sc(-c4ccccn4)nn23)cc1 | . | . | 48 | . | .
CCN(CC)c1ccc(/C=c2\sc3nc4ccccc4n3c2=O)c(O)c1 | . | -153 | . | i | .
CCS(=O)(=O)Nc1ccc(C(=O)OC)cc1 | 1 | 6 | -5 | 17* | 0
O=C(Nc1cnoc1)c1cccnc1 | . | . | -10 | . | .
CCOC(=O)Cc1csc(NC(=O)c2csc3nc(-c4ccc(F)cc4)cn23)n1 | . | . | 0 | . | .
Cc1nc2ccccc2c(=O)n1-c1ccc(F)c(NC(=O)c2ccco2)c1 | . | . | 1 | . | .
COc1cc2[nH]c3c(=O)n(CC(=O)Nc4cccc(SC)c4)cnc3c2cc1OC | . | . | -5 | . | .
CCCCNC(=O)CC(NCCCC)C(=O)O (stereo not drawn) | . | . | -1 | . | .
COc1ccccc1NC(=O)CN1CCN(C(=O)C2CCCO2)CC1 (stereo not drawn) | 7 | 5 | -4 | 22 | 6
O=C(c1cn(-c2ccccc2)nc1-c1cccs1)N1CCOCC1 | . | 2 | 13 | 25* | 0
COc1cc(NC(=O)c2ccccc2)c(OC)cc1NC(=O)CN1C(=O)N(C)C2(CCCCC2)C1=O | -1 | 0 | 9 | 14 | 1
CC(C)(C)c1nc(N2CCN(C(=O)c3ccco3)CC2)c2nnn(Cc3ccccc3)c2n1 | 1 | -2 | 19 | 17* | 0
CCC(=O)NCCc1nc(-c2ccccc2)no1 | 14 | -1 | 7 | 986* | 716
Cc1ccc(Cn2c(SCC(C)C)nc3c2c(=O)[nH]c(=O)n3C)cc1 | . | -23 | -12 | 25* | 2
Cc1ccc(C(=O)OCC(=O)Nc2ccccc2)cc1NC(=O)c1ccco1 | 2 | 3 | -7 | 7 | 0
O=C(Nc1ccc(-c2cn3ccsc3n2)cc1)c1ccc(F)c(S(=O)(=O)N2CCOCC2)c1 | -1 | 10 | 6 | 12 | 0
CCN(CC(=O)Nc1c(F)cccc1F)C(=O)c1ccc(C)c(S(=O)(=O)N2CCCCC2)c1 | 0 | 1 | -8 | 2 | 0
CN(C1CC1)S(=O)(=O)c1ccc(C(=O)Nc2sc3c(c2C(N)=O)CCC3)cc1 | . | . | -6 | . | .
O=C(c1ccccc1)N1CCC(c2nc(-c3ccc(S(=O)(=O)N4CCOCC4)cc3)no2)CC1 | . | 2 | -2 | 7 | 1
COc1ccc(Cl)cc1NC(=O)COC(C)=O | -6 | -6 | -10 | -1 | .
Cc1ccc(S(=O)(=O)Nc2ccc(S(=O)(=O)N3CCOCC3)cc2)cc1[N+](=O)[O-] | 11 | 2 | -8 | 0 | .
SMILES | Mtb hypoxia rep | MazF activator | PriA SSB inh | Vc quorum ag-1 | Vc quorum ag-2 | others
CC(C)NC(=O)c1cnc(Sc2ncc(C(F)(F)F)cc2Cl)n1C | 4 | 0 | 4 | 12 | 0
CC(C)Nc1nc(-c2ccccc2)nnc1-c1ccccc1 | 10 | 6 | -4 | i | .
O=C(Nc1nc(-c2ccccn2)cs1)c1ccc2ncsc2c1 | . | . | 19 | . | .
CN(C)c1cccc(C(=O)NC[C@](C)(O)c2cc3ccccc3s2)c1 | . | . | 12 | . | .
O=S(=O)(N/N=C1/CCCc2ccccc21)c1ccc(Br)cc1 | . | -2 | . | 0 | .
COc1ccccc1NC(=O)CN1CCN(c2ccccc2F)CC1 | . | -3 | -24 | 35* | 96
COC(=O)c1cc(Br)ccc1OC(=O)c1cccnc1 | 1 | 7 | -9 | 17* | 0
COc1cnc(-c2ccccn2)nc1Cl | . | . | 40 | . | .
NS(=O)(=O)c1cc(C(=O)OCC(=O)NC2CCCCCCC2)ccc1Cl | 5 | 1 | 6 | 14 | 0
COc1ccccc1NS(=O)(=O)c1cccc(C(=O)NCC(c2ccco2)N2CCCCC2)c1 (stereo not drawn) | 10 | -1 | -1 | 14 | 0
CCOc1ccc(NS(=O)(=O)c2ccc(C(=O)NCC(c3ccco3)N3CCCCC3)cc2)cc1 (stereo not drawn) | . | 5 | . | -6 | .
Cc1cccc2nc(COc3ccc(-c4ccccc4)cc3)cn12 | 15 | . | . | . | .
CC(C)C(=O)N1CCc2ccc(NS(C)(=O)=O)cc2C1 | . | . | -4 | . | .
CCCCOC(=O)n1c(=O)oc2ccccc21 | . | 8 | -13 | 231* | 118
Nc1nc(-c2ccco2)c(-c2ccco2)s1 | . | -67 | -2 | 0 | .
COc1ccc(/C=N\NC(=O)C2(C)CCC(c3nc4ccccc4[nH]3)C2(C)C)c(C(=O)O)c1OC (stereo not drawn) | . | . | -5 | . | .
Cc1ccc(/C=C/C(=O)OCC(=O)NCCc2ccc(S(N)(=O)=O)cc2)o1 | -4 | 5 | 0 | 26* | 7
CC(=O)Nc1nsc(NC(=O)c2nnn(-c3ccc4noc(-c5ccc(Cl)cc5)c4c3)c2C)n1 | . | . | -7 | . | .
COc1ccc(CNC(=O)NC[C@](C)(OC)c2cccc(Cl)c2)cc1OC | . | . | -11 | . | .
Cc1cc(C(C)(C)C)oc1C(=O)OCC(=O)NC1CCCCC1 | 13 | 8 | -3 | 145* | 26
CCOc1ccc(NC(=O)CSc2nnc(C)c3cnn(-c4ccc(F)cc4)c23)cc1 | . | . | -6 | . | .
CC(C)(O)C(=O)N=Nc1c(O)[nH]c2ccccc12 | 5 | 16 | -19 | 0 | .
CCN1CCN(Cc2c(C(=O)NN=C(C)c3ccc(Cl)cc3)nnn2-c2nonc2N)CC1 | . | . | 1 | . | .
COc1cc(OC)c(OC)cc1/C=N/N(C)c1ccccc1 | . | 1 | . | i | .
O=S(=O)(Nc1ccc(-c2csc(-c3ccccc3)n2)cc1)c1ccc(F)cc1 | . | -4 | -5 | 25* | 0
COCc1nnc(NS(=O)(=O)c2ccc(Br)cc2)s1 | 3 | -2 | 1 | 28* | 0
CN(c1ccccc1)S(=O)(=O)c1nnc(NC(=O)c2ccco2)s1 | 7 | 6 | -9 | i | .
Cc1cccc(C(=O)NCC(c2cccs2)N2CCOCC2)c1 (stereo not drawn) | -3 | -6 | -1 | 14 | 0
COc1ccc(C(=O)COC(=O)c2cccc(-n3cnnn3)c2)c(OC)c1 | -9 | 0 | -2 | 12 | 0
Cc1ccc(C(=O)COc2cc(C)nc3nncn23)cc1 | 2 | 4 | -11 | 923* | i
